# Sampled rows, rich in hits. Any-hit rate of the full collection: about 3.4%.
# KLK7 zymogen act: proKLK7 (human) activation, primary screen; P49862; purified proKLK7, EDANS-DABCYL substrate fluorescence; 100% is mature enzyme control, 0% vehicle; activation, % at 7 µM; 370,000 tested, 0.9% active;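 active = activation above the mean of all tested compounds plus 3 SD, computed per campaign excluding outliers beyond control limits, cut at about 13% in these data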
# ADAM10 inh: ADAM10 inhibition, QFRET primary screen | O14672 | recombinant ADAM10, EDANS/DABCYL FRET peptide cleavage, 3 h | inhibition, % at 7 µM | 370,000 tested, 0.62% active | AID 720582;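 active = inhibition above a per-campaign cutoff equal to the mean of compounds falling between control-based bounds plus 3 SD, cut at about 20% in these data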;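 note: 0% = DMSO wells while the 100% control is not disclosed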
# PLC-gamma1 inh: blocks human PLC-gamma1 enzyme activity; 370,000 tested, 0.84% active; P19174; AID 720700; purified PLC-gamma1, fluorogenic substrate, fluorescence; inhibition, % at 12.2 µM; in the data active = inhibition above about 9.5%
# PLC-beta3 inh: PLC-beta3 (human) inhibition, primary screen; Q01970; Purified PLC-beta3, fluorogenic substrate, fluorescence; inhibition, % at 12.2 µM; 370,000 tested, 0.18% active; AID 720704; in the data active = inhibition above about 11%;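 note: 0% = median of compound wells on plate and 100% = full blocker control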
# ADAM17 inh: inhibits human ADAM17. inhibition, % at 6.95 µM. recombinant ADAM17, EDANS/DABCYL FRET peptide cleavage. 370,000 tested, 0.83% active;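 active = inhibition above the mean of compounds lying between control limits plus 3 SD, set per campaign, cut at about 8.5% in these data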;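 note: 0% = DMSO-only wells as the low control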
# HGIII-sPLA2 inh: Blocks human group III sPLA2 activity. Q9NZ20. inhibition, % at 12.2 µM. 370,000 tested, 0.56% active. AID 743126. QFRET BODIPY PC-A2 liposome hydrolysis, fluorescence;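 active = inhibition above mean plus 3 SD of compounds lying within the high and low control bounds, cut at about 19% in these data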;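 note: 0% = median of test compound wells and 100% = no enzyme DMSO wells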
# Target sequence (Q9NZ20 whole entry, looked up): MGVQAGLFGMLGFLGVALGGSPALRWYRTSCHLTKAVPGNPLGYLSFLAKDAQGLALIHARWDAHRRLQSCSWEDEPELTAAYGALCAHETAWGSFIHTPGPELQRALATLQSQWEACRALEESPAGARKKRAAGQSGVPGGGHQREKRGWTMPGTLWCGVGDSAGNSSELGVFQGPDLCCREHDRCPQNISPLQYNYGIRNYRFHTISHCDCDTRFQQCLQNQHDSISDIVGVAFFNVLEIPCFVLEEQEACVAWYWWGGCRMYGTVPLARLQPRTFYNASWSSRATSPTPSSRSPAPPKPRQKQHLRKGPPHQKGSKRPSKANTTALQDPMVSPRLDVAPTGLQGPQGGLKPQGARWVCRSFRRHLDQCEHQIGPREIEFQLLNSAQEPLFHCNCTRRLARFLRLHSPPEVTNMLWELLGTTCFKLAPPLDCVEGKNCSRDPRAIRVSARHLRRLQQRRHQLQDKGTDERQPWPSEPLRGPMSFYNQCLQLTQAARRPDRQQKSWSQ
# KLK7 act conf: confirmation of human kallikrein-7 zymogen activators | shares compounds with KLK7 zymogen act | purified proKLK7, EDANS-DABCYL substrate fluorescence; scaled: vehicle 0, mature enzyme 100 | activation, % at 7 µM | 3,200 tested, 68% active | AID 686949;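 active = activation, as change over the incubation, above the mean of all tested compounds plus 3 SD, cut at about 13% in these data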
# EDANS interfere: fluorescence interference counter-screen for KLK7 activators; AID 686952; 3,200 tested, 80% active; EDANS-DABCYL substrate fluorescence interference, no enzyme, 4 h; solvent 0%, active enzyme control 100%; shares compounds with KLK7 zymogen act; activation, % at 7 µM;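 active = activation above the all-compound mean plus 3 SD, ignoring values outside control-based bounds, cut at about 4.8% in these data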;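 note: value is the 4 h activation minus the activation read at time zero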
# * hit, by the source's call; i = inactive; nt = no result shown.
SMILES,KLK7 zymogen act,ADAM10 inh,PLC-gamma1 inh,PLC-beta3 inh,ADAM17 inh,HGIII-sPLA2 inh,KLK7 act conf,EDANS interfere
Cc1cc(=O)oc2cc(NS(=O)(=O)c3ccccc3)ccc12,66.6*,i,i,i,i,-2.6,76.3*,76.3*
CN1C=CC=C/C1=C1\SC(=S)N(N)C1=O,-0.1,3.5,4.0,2.1,-3.2,2.2,nt,nt
COc1ccc(O)c(C(=O)c2cnn(S(=O)(=O)c3ccc(C)cc3)c2)c1,1.3,-17.0,-1.1,-6.4,-0.3,-7.4,nt,nt
Cc1ccc(NC(=O)C(C)OC(=O)c2ccc(NS(=O)(=O)c3ccc(F)c(F)c3)cc2)cc1 (stereo not drawn),0.6,10.6,0.9,3.1,2.1,-78.2,nt,nt
C/C(=N\NC(=O)c1cc(-c2ccc(C)s2)nc2ccccc12)c1cccnc1,65.7*,i,i,i,i,5.2,-151.1,-210.5
O=C1Nc2ccc(S(=O)(=O)NCCCO)c3cccc1c23,63.6*,i,i,i,-411.5,8.7,82.9*,86.4*
COc1ccc(OC)c(C2NC(=O)NC(C)=C2C(=O)OC2CCCCC2)c1 (stereo not drawn),18.6*,-5.8,-5.8,-17.6,-3.3,1.6,-2.4,0.7
CCCc1cc(=O)oc2c3c(cc(OCC(=O)N[C@@H](C)C(=O)O)c12)OC(C)(C)CC3,49.2*,i,i,i,i,1.4,70.0*,78.5*
COc1cc(-c2cc(C(=O)Nc3cc(S(=O)(=O)N4CCOCC4)ccc3C)c3ccccc3n2)cc(OC)c1OC,211.0*,-35.0,-107.0,-140.5,-0.7,-8.0,232.9*,315.7*
Cc1cc(=O)oc2cc(NS(=O)(=O)c3ccc(F)cc3)ccc12,79.4*,i,i,i,i,-4.9,64.8*,74.6*
CCOc1cc(-c2nnc(NC(=O)C3=COCCO3)o2)cc(OCC)c1OCC,0.0,-6.2,-5.4,-7.3,-2.9,-4.0,nt,nt
CCOc1cc(C(=O)NCc2ccc3c(c2)OCO3)cc(OCC)c1OCC,-0.4,-0.6,-1.7,-9.1,-2.7,4.6,nt,nt
CN(CC(=O)Nc1cccc(F)c1)C(=O)Cc1n[nH]c(=O)c2ccccc12,-0.3,2.1,0.0,1.7,-0.4,1.4,nt,nt
COc1cc2c(cc1OC)/C(=C/C(=O)N1CCOCC1)NC(C)(C)C2,60.0*,-329.9,i,i,-124.0,6.1,9.7,13.1*
COc1ccc(C2c3[nH]c4ccccc4c3CCN2CCCn2cccn2)c(C)c1C (stereo not drawn),26.6*,-227.0,-306.6,-350.3,-80.5,-0.8,18.8*,19.9*
COc1ccc2c(c1)CCN(C(=O)CCl)C2C1C(=O)CCCC1=O (stereo not drawn),-0.1,-10.1,-16.7,-16.4,-8.8,0.8,nt,nt
N=C1/C(=C\c2coc3ccccc3c2=O)C(=O)N=C2SC=CN12,23.0*,-32.9,-97.4,-154.6,-19.3,-21.7,32.6*,31.7*
CCCCNc1ccc2c(c1)OC[C@H](C)NS2(=O)=O,-0.2,-1.1,-1.3,1.6,-0.5,8.8,nt,nt
Cc1ccc(-c2cc(C(=O)NCc3ccco3)c3ccccc3n2)s1,15.6*,i,i,i,i,-1.0,21.6*,65.4*
C=CCNC(=S)N1C[C@H]2CON(C)[C@H]2C[C@H]1c1ccccc1Br,0.5,-5.5,1.8,0.8,0.7,2.1,nt,nt
Cc1[nH]c2ccc(C(=O)NCCCN3CCN(C)CC3)cc2c1C,-0.9,-9.4,-8.5,-28.8,-1.9,2.7,nt,nt
NC(=O)c1ccc(NC(=O)CCC(=O)N2CCN(S(=O)(=O)c3ccc(Cl)cc3)CC2)cc1,0.4,0.2,-0.6,-5.4,-1.6,-2.3,nt,nt
Cc1ccc(S(=O)(=O)NN2C(=O)c3ccccc3NC2C)cc1 (stereo not drawn),39.0*,i,-276.6,-371.4,-193.9,12.0,11.4,11.0*
O=C(Nc1ccc2c(c1)OCCO2)Nc1ccc2c(c1)OCO2,1.0,-2.3,-0.2,-13.0,-0.7,-5.5,nt,nt
Cc1ccc(OCC(=O)NNC(=O)C2CC(=O)N(c3ccc4c(c3)OCCO4)C2)cc1 (stereo not drawn),0.4,1.1,-0.6,-3.2,-3.2,-7.9,nt,nt
SMILES,KLK7 zymogen act,ADAM10 inh,PLC-gamma1 inh,PLC-beta3 inh,ADAM17 inh,HGIII-sPLA2 inh,KLK7 act conf,EDANS interfere
C=CCCC(=O)N(Cc1ccccc1)c1ccccc1C(=O)Nc1cc(OC)ccc1OC,0.2,-1.5,-8.6,-16.0,0.7,-2.9,nt,nt
CC[C@@H]1C(c2ccccc2)=NN(c2ccccc2)[C@H]1C(=O)N1CCOC1=O,186.8*,-123.0,-106.8,-151.7,-31.9,-2.8,161.1*,131.2*
Cc1cc(N2CCN(C(=O)OC(C)(C)C)C[C@H]2C)ccc1N1CCN(Cc2ccccc2)[C@@H](C)C1,0.0,-10.0,-0.4,2.9,-1.9,6.8,nt,nt
CCOc1ccc(NC(=O)CN(C)C(=O)c2ccc(NC3CC3)c([N+](=O)[O-])c2)cc1OCC,-0.4,7.9,7.0,-9.7,6.5,-7.4,nt,nt
Cc1nc2sc(C#N)c(N)c2c2c1CCCC2,15.1*,i,i,i,-189.4,0.7,15.0*,21.6*
C#CCNC(=O)C[C@H]1C[C@@]2(C(=O)OC)C(=C[C@H](C3CCCC3)O[C@@H]2C)N(Cc2cccc3ccccc23)C1=O,0.8,13.4,2.5,5.3,0.7,-12.6,nt,nt
Nc1ccc2c(c1)nnn2-c1ccccc1,31.0*,i,i,i,-166.4,7.3,44.5*,44.1*
COc1cccc(CN2C(=O)CCC2(C)C(=O)NC2CCCCC2)c1 (stereo not drawn),0.1,-7.1,4.0,0.0,-5.0,6.4,nt,nt
O=C(C(=O)N1CCN(C(=O)c2cccs2)CC1)c1cccc(C(F)(F)F)c1,0.3,2.1,-4.6,0.5,-0.6,2.7,nt,nt
COc1ccc(C2=Nc3ccccc3C2(O)CCN2C(=O)c3ccccc3C2=O)cc1 (stereo not drawn),16.1*,-32.3,-107.2,-140.2,-9.1,-0.7,22.0*,22.4*
CC(=O)Nc1ncnc2c1c(-c1ccc(Cl)cc1)nn2C(C)(C)C,13.4*,-363.4,-181.1,-256.5,-104.6,-1.5,1.3,0.3
COc1cc2c(cc1OC)C(c1ccccc1)CC2=O (stereo not drawn),-0.4,-10.7,-0.7,-5.5,-2.1,-2.5,nt,nt
Cc1cc(=O)oc2cc(NC(=O)c3cc(F)ccc3F)ccc12,1.6,-164.3,-20.7,-30.4,-40.1,11.2,nt,nt
CC(Oc1ccccc1Cl)C(=O)N1CCCN(C)CC1 (stereo not drawn),-0.4,3.8,-0.5,-6.5,0.5,4.6,nt,nt
